Experimental data taken from the supplement of paper PMC8975748.
Where a name gives a salt, the structure may show the parent alone. ± gives the standard deviation of the averaged measurements.

Legend:
[1] = test system: Saccharomyces cerevisiae BY4741 SeMeCo community; assay: mean cell size (pixel area) (pixels); higher = larger cells; settings: 10 µM; 24 h; SM minimal medium
Procedure, shortened: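 Mean cell pixel area per well was measured in a four-plasmid fluorescent community of Saccharomyces cerevisiae BY4741, where every plasmid complements one auxotrophy and carries a fluorescent marker. Cells from an overnight preculture at OD600 = 1.0 were diluted to OD600 = 0.3 and dispensed at 70 µl into 384-well plates acoustically predosed with drug to a final 10 µM in SM medium. Incubation lasted 24 h, followed by paraformaldehyde fixation, automated confocal imaging and analysis in Harmony. Reported figures are averaged over 3 replicates. Same SeMeCo high-content imaging drug screen: Selleck FDA-approved drugs at 10 µM, 24 h in SM medium, 384-well plates, 3 replicates.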

[2] = test system: Saccharomyces cerevisiae BY4741 SeMeCo community; assay: z-score of prototroph abundance vs DMSO median; higher = larger share of this subpopulation than in DMSO controls; settings: 10 µM; 24 h; SM minimal medium; subpopulation (auxotrophy): Prototroph
Procedure, shortened: (§1)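 A community of Saccharomyces cerevisiae BY4741 was built from four plasmids that each restored one auxotrophy and encoded a distinct fluorescent protein. Pre-grown overnight to OD600 1.0 and diluted to 0.3, it was dispensed at 70 µl into 384-well plates acoustically predosed with library drugs for a final 10 µM, and grown 24 h in minimal SM medium. Cells were then paraformaldehyde-fixed and imaged by automated confocal microscopy. Thresholds and autofluorescence correction came from single-auxotroph fluorescent strains, and each subpopulation's abundance was scored as a z-score relative to the vehicle-well median.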

[3] = test system: Saccharomyces cerevisiae BY4741 SeMeCo community; assay: z-score of subpopulation abundance vs DMSO median, subpopulation auxotrophic for M; higher = larger share of this subpopulation than in DMSO controls; settings: 10 µM; 24 h; SM minimal medium; subpopulation (auxotrophy): M
Procedure, shortened: as §1

[4] = test system: Saccharomyces cerevisiae BY4741 SeMeCo community; assay: z-score of subpopulation abundance vs DMSO median, subpopulation auxotrophic for L; higher = larger share of this subpopulation than in DMSO controls; settings: 10 µM; 24 h; SM minimal medium; subpopulation (auxotrophy): L
Procedure, shortened: as §1

[5] = test system: Saccharomyces cerevisiae BY4741 SeMeCo community; assay: z-score of subpopulation abundance vs DMSO median, subpopulation auxotrophic for U; higher = larger share of this subpopulation than in DMSO controls; settings: 10 µM; 24 h; SM minimal medium; subpopulation (auxotrophy): U
Procedure, shortened: as §1

[6] = test system: Saccharomyces cerevisiae BY4741 SeMeCo community; assay: z-score of subpopulation abundance vs DMSO median, subpopulation auxotrophic for H; higher = larger share of this subpopulation than in DMSO controls; settings: 10 µM; 24 h; SM minimal medium; subpopulation (auxotrophy): H
Procedure, shortened: as §1

[7] = test system: Saccharomyces cerevisiae BY4741 SeMeCo community; assay: z-score of subpopulation abundance vs DMSO median, subpopulation auxotrophic for LU; higher = larger share of this subpopulation than in DMSO controls; settings: 10 µM; 24 h; SM minimal medium; subpopulation (auxotrophy): LU
Procedure, shortened: as §1

[8] = test system: Saccharomyces cerevisiae BY4741 SeMeCo community; assay: z-score of subpopulation abundance vs DMSO median, subpopulation auxotrophic for LM; higher = larger share of this subpopulation than in DMSO controls; settings: 10 µM; 24 h; SM minimal medium; subpopulation (auxotrophy): LM
Procedure, shortened: as §1

[9] = test system: Saccharomyces cerevisiae BY4741 SeMeCo community; assay: z-score of subpopulation abundance vs DMSO median, subpopulation auxotrophic for HM; higher = larger share of this subpopulation than in DMSO controls; settings: 10 µM; 24 h; SM minimal medium; subpopulation (auxotrophy): HM
Procedure, shortened: as §1

[10] = test system: Saccharomyces cerevisiae BY4741 SeMeCo community; assay: z-score of subpopulation abundance vs DMSO median, subpopulation auxotrophic for HU; higher = larger share of this subpopulation than in DMSO controls; settings: 10 µM; 24 h; SM minimal medium; subpopulation (auxotrophy): HU
Procedure, shortened: as §1

[11] = test system: Saccharomyces cerevisiae BY4741 SeMeCo community; assay: z-score of subpopulation abundance vs DMSO median, subpopulation auxotrophic for UM; higher = larger share of this subpopulation than in DMSO controls; settings: 10 µM; 24 h; SM minimal medium; subpopulation (auxotrophy): UM
Procedure, shortened: as §1

[12] = test system: Saccharomyces cerevisiae BY4741 SeMeCo community; assay: z-score of subpopulation abundance vs DMSO median, subpopulation auxotrophic for HLU; higher = larger share of this subpopulation than in DMSO controls; settings: 10 µM; 24 h; SM minimal medium; subpopulation (auxotrophy): HLU
Procedure, shortened: as §1

[13] = test system: Saccharomyces cerevisiae BY4741 SeMeCo community; assay: z-score of subpopulation abundance vs DMSO median, subpopulation auxotrophic for HLM; higher = larger share of this subpopulation than in DMSO controls; settings: 10 µM; 24 h; SM minimal medium; subpopulation (auxotrophy): HLM
Procedure, shortened: as §1

[14] = test system: Saccharomyces cerevisiae BY4741 SeMeCo community; assay: z-score of subpopulation abundance vs DMSO median, subpopulation auxotrophic for HUM; higher = larger share of this subpopulation than in DMSO controls; settings: 10 µM; 24 h; SM minimal medium; subpopulation (auxotrophy): HUM
Procedure, shortened: as §1

[15] = test system: Saccharomyces cerevisiae BY4741 SeMeCo community; assay: z-score of subpopulation abundance vs DMSO median, subpopulation auxotrophic for LUM; higher = larger share of this subpopulation than in DMSO controls; settings: 10 µM; 24 h; SM minimal medium; subpopulation (auxotrophy): LUM
Procedure, shortened: as §1

[16] = test system: Saccharomyces cerevisiae BY4741 SeMeCo community; assay: z-score of subpopulation abundance vs DMSO median, subpopulation auxotrophic for HLUM; higher = larger share of this subpopulation than in DMSO controls; settings: 10 µM; 24 h; SM minimal medium; subpopulation (auxotrophy): HLUM
Procedure, shortened: as §1

[17] = test system: Saccharomyces cerevisiae BY4741 SeMeCo community; assay: z-score of subpopulation abundance vs DMSO median, subpopulation auxotrophic for HL; higher = larger share of this subpopulation than in DMSO controls; settings: 10 µM; 24 h; SM minimal medium; subpopulation (auxotrophy): HL
Procedure, shortened: as §1

Compound	mean cell size [1]	z-score of prototroph abundance [2]	z-score of subpopulation abundance [3]	z-score of subpopulation abundance [4]	z-score of subpopulation abundance [5]	z-score of subpopulation abundance [6]	z-score of subpopulation abundance [7]	z-score of subpopulation abundance [8]	z-score of subpopulation abundance [9]	z-score of subpopulation abundance [10]	z-score of subpopulation abundance [11]	z-score of subpopulation abundance [12]	z-score of subpopulation abundance [13]	z-score of subpopulation abundance [14]	z-score of subpopulation abundance [15]	z-score of subpopulation abundance [16]	z-score of subpopulation abundance [17]
O=C(O)c1cn(C2CC2)c2cc(N3CCNCC3)c(F)cc2c1=O [Ciprofloxacin hydrochloride hydrate]	12.4 ± 0.27	-0.74	0.57	-0.22	0.96	-0.88	0.43	-0.37	0.16	0.3	0.65	0.36	0.11	0.96	0.41	0.98	
N[C@@H]1CCCCN(c2c(F)cc3c(=O)c(C(=O)O)cn(C4CC4)c3c2Cl)C1 [Besifloxacin HCl]	12 ± 0.16	-0.33	-0.11	0.15	0.87	0.1	0.95	0.38	-0.14	0.44	-0.28	0.25	0.44	-0.3		0.22	-0.33
COc1cc2c(cc1OC)C(=O)C(CC1CCN(Cc3ccccc3)CC1)C2 (stereo not given) [Donepezil HCl]	12 ± 0.22	0.26	0.12	-0.02	-0.01		-0.36	-0.26	-0.33	0.45		-0.1	0.49	0.3		-1.2	-0.23
Cn1nnc(-c2ccc(-c3ccc(N4C[C@H](COP(=O)(O)O)OC4=O)cc3F)cn2)n1 [Tedizolid Phosphate]	12.5 ± 0.29	1.14	-0.15	-1.36	0.63	-0.61	-0.94	-2.14	-0.87	-0.46		-0.8	-0.8	-0.98		-0.73	-0.86
CNS(=O)(=O)CCc1ccc2[nH]cc(C3CCN(C)CC3)c2c1 [Naratriptan HCl]	12.4 ± 0.17	0.15	0.48	-0.79	0.55	-0.46	0.2	0.06	-0.44	0.27	0.23	-0.03	-0.19	-0.27		-0.77	-0.28
Cc1ccccc1C(OCCN(C)C)c1ccccc1 (stereo not given) [Orphenadrine Citrate]	12.2 ± 0.14	0.04	-0.02	-0.09		-0.33	0.36	-0.43	-0.64	0.14	0.14	0.33	-0.97	-0.13	0.36	-0.1	-1.07
CC1(C)S[C@@H]2[C@H](NC(=O)[C@H](N)c3ccccc3)C(=O)N2[C@H]1C(=O)OCOC(=O)[C@@H]1N2C(=O)C[C@H]2S(=O)(=O)C1(C)C [Sultamicillin Tosylate]	12.28 ± 0.1	-0.54	0.72	-0.36		-0.32	-0.03	-0.09	0.76	0.19		-0.45	-0.09	0.26	-0.41	-0.64	0.21
Cc1[nH]cnc1CN1CCc2c(c3ccccc3n2C)C1=O [Alosetron Hydrochloride]	12 ± 0.2		0.38	0.02	1.4	-0.22	1.07	0.27	0.69	0.97	0.96	-0.13	0.08	0.46	-0.03	1.5	
NCCc1ccc(O)c(O)c1 [Dopamine HCl]	12.4 ± 0.15		-0.7	-1.11		-0.34	-0.45	-0.73	-0.38	-0.79	-0.71	-0.89	-0.89	-0.77	-0.34	-0.04	-1.06
C[n+]1ccccc1C=NO [Pralidoxime Iodide]	12.27 ± 0.1	-0.53	0.07	-0.18	0.58	-0.39	0.19	0.72	0.77	-0.21	0.29	-0.23	0.32	0.13		0.03	
CO[C@@H]1[C@@H](O[C@@H]2O[C@H](C)[C@@H](O[C@H]3C[C@@](C)(O)[C@@H](O)[C@H](C)O3)[C@H](N(C)C)[C@H]2O)[C@@H](CC=O)C[C@@H](C)[C@@H](O[C@H]2CC[C@H](N(C)C)[C@@H](C)O2)/C=C/C=C/C[C@@H](C)OC(=O)C[C@H]1OC(C)=O [Acetylspiramycin (ASPM)]	12.3 ± 0.32	-0.27	-0.27	1.91		1	0.65	1.53	0.27	-0.58	-0.94	1.65	0.23	0.11	1.09	1.07	
CCCCCOc1ccccc1/C(=C\SC)n1ccnc1 [Neticonazole Hydrochloride]	11.8 ± 0.13		-1.87	-1.5	-1.45	16.5	-2.84	-1.01	3.53	6.23		2.52	23.8	6.29		13	4.4
N#CC(c1ccc(Cl)cc1)c1c(Cl)cc(-n2ncc(=O)[nH]c2=O)cc1Cl (stereo not given) [Diclazuril]	12.52 ± 0.088		0.92	-0.07	-1.07	-0.16	-0.92	-0.81	-0.31	-0.93	-1.39	-0.02	0.16	-0.94	-0.7	0.35	
CCN1CCCC1CNC(=O)c1cc(S(=O)(=O)CC)c(N)cc1OC (stereo not given) [Amisulpride]	12.4 ± 0.13	0.14	0.12	-0.08		0.19	0.33	-0.1	-1.17	0.3	0.04	-0.63	-0.87	-0.03	-0.21	-0.8	-0.73
CC(C)C(=O)Oc1ccc(CO)cc1[C@H](CCN(C(C)C)C(C)C)c1ccccc1 [Fesoterodine Fumarate]	12.3 ± 0.21	0.94	0	-0.39	0.1	-1.08	-0.25	-0.9	-0.41	-0.72	-0.82	-0.16	-1	-0.72		-1.13	-0.27
C[C@]12CC[C@@H]3c4ccc(O)cc4CC[C@H]3[C@@H]1CC[C@@H]2O [Estradiol]	12.7 ± 0.21	0.44	0.4	-0.14	0.01	0.3	-0.02	-0.16	-0.39	-1.02	-0.27	0.9	-0.66	-0.92		1.17	-0.05
CCC(C)(C)c1ccc(CC(C)CN2C[C@@H](C)O[C@@H](C)C2)cc1 (stereo not given in full) [Amorolfine HCl]	12 ± 0.35	-9.52	9.64	-4.45		8.59	-0.63	-0.63	8.92	5.04	10	2.33	10.3	6	3.94	5.77	1.91
CC1CCc2cc(F)cc3c(=O)c(C(=O)O)cn1c23 (stereo not given) [Flumequine]	12.3 ± 0.18	1.18	-1.12	-0.69		-1	-0.58	-1.29	-1.42	0.37	-1.16	0.18	-0.73	-0.88	-0.22	0.55	-0.81
CC(=O)[O-].[K+] [Potassium acetate]	12.5 ± 0.15	0.52	-0.39	-0.45		-0.01	-0.01	-0.98	-0.29	0.19	-0.51	-0.71	-0.9	-0.43	-0.06	-0.44	0.08
O=c1[nH]cnc2c1ncn2[C@@H]1O[C@H](CO)[C@@H](O)[C@H]1O [Isoprinosine]	12 ± 0.19	0.72	-0.21	-0.33		0.09	-1.21	0	-0.53	-0.35	-0.74	-0.46	-0.33	-0.24	-0.5	-0.65	-0.64
CCCC1CC(C(=O)NC(C(C)Cl)C2OC(SC)C(O)C(O)C2O)N(C)C1 (stereo not given) [Clindamycin alcoholate]	12.1 ± 0.19		0.25	1.51	-0.8	0.65	-0.02	1.04	0.91	-0.93	-0.51	-0.02	0.08	0.14	0.51	-0.12	1.2
